Assay [1] in a line: AP1 Signaling Pathway (AID 357). Further: on the % scale 0 is the no-effect control and ±100 the full control effect. The note with it: ME-180 AP-1-bla reporter, EGF-induced, beta-lactamase ratio, 5 h; at 7.69 µM (top of the series) unless noted. A digest of the protocol:
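AP-1-bla ME-180 cells with beta-lactamase reporter under AP-1 response element, stimulated with EC50 EGF; compounds titrated, 5 hours at 37 degrees Celsius. CCF4 read at 460/530 nm ratio; positive and negative modulators judged by AC50.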

The target in assay [2] is Cytochrome P450 1A2 (Homo sapiens) (UniProt P05177). Kind of assay: p450-cyp1a2 (AID 410; calls by dose curve; further: potency means the concentration at half of the fitted maximal effect;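 on activity change, negative = inhibition: -100% = full effect of reference inhibitor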). The method in brief: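 O-Demethylation of luciferin 6' methyl ether by human CYP1A2 is monitored as luciferase luminescence. Substrate sits at Km (100uM); enzyme is 20nM. Values are scaled to 57 uM furafylline as maximal inhibition.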
Assay [3] can be described thus: NFAT Signaling Pathway (AID 444).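 Further: carbachol stimulus at about its EC50 of 1 µM final; on the % scale 0 is the no-effect control and ±100 the full control effect.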 To be noted: Jurkat NFAT-bla M1, carbachol, beta-lactamase ratio, 5 h; at 7.69 µM (top of the series) unless noted. A digest of the protocol:
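Jurkat cells with NFAT-driven β-lactamase reporter and co-expressed M1 receptor, stimulated with carbachol (final 1 uM, ~EC50), compound titration, 5 h at 37 °C. CCF4 loaded 1 h at RT; 460/530 nm ratio gave %activity and AC50.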

Assay [4] is described as follows: Stat Signaling Pathway (AID 446).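 Further: ME-180 cervical cancer cells given 40 pM IL-6 alongside compound; SIE-controlled beta-lactamase reporter measured as 460/530 nm FRET emission ratio; on the % scale 0 is the no-effect control and ±100 the full control effect.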 The note with it: ME-180 SIE beta-lactamase reporter, IL-6 stimulated, 5 h; at 7.69 µM (top of the series) unless noted. A digest of the protocol:
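Emission at 460 and 530 nm (excitation 405 nm) reports SIE-controlled beta-lactamase in ME-180 cells. Cells received compound with 40 pM IL-6 for 5 hrs at 37 C; data scaled between 300 pM IL-6 and 125 nM JAK-inhibitor controls.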

The target of assay [5] is Mitogen-activated protein kinase 10 (Mus musculus) (UniProt Q61831). Kind of assay: JNK3 AlphaScreen Assay (AID 530).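 Further: kinase came from lysate of stimulated human HepG2 cells; signal reports phosphorylation of biotinylated GST-cJun 1-79 at Ser73 with 10 µM ATP; on the % scale 0 is the no-effect control and ±100 the full control effect.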 A digest of the protocol:
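Activity was read by AlphaScreen after JNK3-containing HepG2 lysate (cytokine pre-activated) phosphorylated biotinylated GST-cJun with 10 uM ATP at room temperature. Phospho-Ser73 cJun antibody with Protein-A acceptor beads provided detection.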

The target in assay [6] is 3',5'-cyclic-AMP phosphodiesterase 4B (Homo sapiens) (UniProt Q07343). Kind of assay: qHTS Assay for Inhibitors of PDE-IV (AID 607; active means well fitted activation curve with a large enough effect in the main read-out, with a control signal flat, not every such curve was filed as active; further: % of control where 0% means no effect). A digest of the protocol:
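The readout is membrane depolarisation from a cAMP-sensing CNG channel, detected with a potential dye at ex 535/em 590. Cells were HEK293-derived (endogenous PDE-IV) at 1000 cells/well, titrated up to 22.9 uM final.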
Background: In qHTS, concentration-response curves come from the screen itself.

Assay [7] concerns the target Cytochrome P450 3A4 (Homo sapiens) (UniProt P08684). Kind of assay: qHTS Assay for Activators of Cytochrome P450 3A4 (AID 885; active means well fitted curve in the direction sought with a large enough effect; an effect the other way counts as inactive or inconclusive; further: nearly all actives have a fitted effect of over 65% in size). The method in brief: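 Activators are scored by enhanced luminescence from CYP3A4 conversion of luciferin-PPXE (25uM, equal to KM) to luciferin, after 60 min at RT with an NADPH-regenerating system.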
Assay [8] deals with Guanine nucleotide-binding protein G(i) subunit alpha-1 (Homo sapiens) (UniProt P63096). Kind of assay: qHTS Assay for Inhibitors of RGS12 GoLoco Motif Activity (Green Fluorophore) (AID 879; active means well fitted curve in the direction sought with a large enough effect; an effect the other way counts as inactive or inconclusive;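 further: 0% = labeled peptide with Gαi1 and full inhibition = labeled peptide alone without protein; negative values mean loss of peptide binding seen as reduced polarization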). The method in brief: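 A drop in FITC polarization marked displacement of the FITC-tagged RGS12 GoLoco peptide (10 nM) from Gαi1 (50 nM). Compounds were incubated 10 min at room temperature in Tris pH 7.5 buffer containing 150 mM NaCl, 0.1 mM GDP and 0.05% NP40; unlabeled peptide titration served as control.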

A short description of assay [9]: qHTS Assay for Identification of Small Molecule Antagonists for NFkB Signaling Pathway (AID 895; active means well fitted inhibition curve with a large enough effect in the signal ratio, with a control signal flat, not every such curve was filed as active; the % refers to the signal ratio; further: on the % scale 0 is the no-effect control and ±100 the full control effect). The method in brief: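 ME-180 NFkB-bla cells (beta-lactamase under NFkB response element), plated overnight, treated with compound then 10 pM TNF alpha (about EC50) for 5 hrs at 37 C. LiveBLAzer FRET read at 460/530 nm emission, 405 nm excitation.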
For assay [10], the target named is Cytochrome P450 2C19 (Homo sapiens) (UniProt P33261). Kind of assay: qHTS Assay for Inhibitors and Substrates of Cytochrome P450 2C19 (AID 899; active means well fitted curve in the direction sought with a large enough effect; an effect the other way counts as inactive or inconclusive; further: nearly all actives have a fitted effect of over 60% in size; further: potency means the concentration at half of the fitted maximal effect). The method in brief: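 Signal comes from luciferase acting on luciferin released by CYP2C19-mediated hydroxylation of Luciferin-H EGE, 10uM (KM). Assay mix: 5nM enzyme, 50mM KPO4; 60 min at 37C with NADPH regeneration. Data normalized against 57uM ketoconazole.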

Assay [11] in a line: qHTS Assay for Identification of Small Molecule Agonists for Thrombopoietin (TPO) Signaling Pathway (AID 917; active means well fitted curve in the direction sought with a large enough effect; an effect the other way counts as inactive or inconclusive; further: on the % scale 0 is the no-effect control and ±100 the full control effect). The method in brief:
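Quantitative HTS for pathway activators: compounds were pin-transferred onto IL-3-starved Ba/F3 cells expressing human TPO receptor, TPO was added at its EC50 (26 pM final), and after 24 hrs at 37 C reporter luciferase was measured.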

For assay [12], the target named is Muscarinic acetylcholine receptor M1 (Rattus norvegicus) (UniProt P08482). Kind of assay: qHTS Assay for Antagonists of Acetylcholine Muscarinic M1 Receptor: Measurement of IP-One Response (AID 944; active means well fitted curve in the direction sought with a large enough effect; an effect the other way counts as inactive or inconclusive; further: nearly all actives have a fitted effect of over 75% in size). The method in brief: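 Antagonist mode with rat M1 receptor transfected into CHO cells. Compound is added first for 10 min, carbachol at its EC80 follows for 30 min, and lysis reagents then allow TR-FRET detection of accumulated IP1.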

The target in assay [13] is Pyruvate kinase (Leishmania mexicana) (UniProt Q27686). Kind of assay: qHTS Validation Assay for Inhibitors of Leishmania Mexicana Pyruvate Kinase (AID 945; active means well fitted curve in the direction sought with a large enough effect; an effect the other way counts as inactive or inconclusive;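 further: 0% = DMSO only neutral control wells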). A digest of the protocol: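 Eight-point qHTS titrations in triplicate, data normalized to DMSO neutral control. Reaction: 0.2 nM LmPYK E451W mutant, 0.5 mM PEP, 0.1 mM ADP, 7 mM MgCl2, pH 7.2, one hour at room temperature; luminescent ATP detection.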

The target in assay [14] is Pyruvate kinase PKM (Homo sapiens) (UniProt P14618). Kind of assay: qHTS Assay for Activators of Human Muscle Pyruvate Kinase (AID 954; active means well fitted curve in the direction sought with a large enough effect, not every such curve was filed as active;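 further: 0% = uninhibited enzyme and -100% = no enzyme or full thiadiazolimine inhibition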). A digest of the protocol:
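PKM2, human, >95% pure, 0.1 nM; PEP 0.5 mM (Km), ADP 0.1 mM; 50 mM imidazole pH 7.2, 50 mM KCl, 0.01% Tween 20, 0.05% BSA; 1 h RT; luciferase luminescence readout.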

Assay [15] addresses Alpha-galactosidase A (Homo sapiens) (UniProt P06280). Kind of assay: Counterscreen for Glucocerebrosidase Inhibitors: qHTS Assay for Human alpha-Galactosidase at pH 4.5 (AID 992; active means well fitted curve in the direction sought with a large enough effect; an effect the other way counts as inactive or inconclusive; further: 0% is about no effect). A digest of the protocol: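 Fluorogenic 4-MU alpha-D-galactoside (80 uM) hydrolysis, 2 nM enzyme, pH 4.5 citrate buffer + 0.005% Tween-20; 20 min RT; NaOH/glycine pH 10 stop; Ex365/Em440. Compounds titrated 0.7 nM–77 uM; Hill-equation AC50.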
(The purpose of a counterscreen is to sort out artefacts and off-target activity.)

For assay [16], the target named is alpha-glucosidase (Oryza sativa, rice) (UniProt Q653V4). Kind of assay: Counterscreen for Glucocerebrosidase Inhibitors: qHTS Assay for Rice alpha-Glucosidase at pH 5.0 (AID 997; active means well fitted curve in the direction sought with a large enough effect; an effect the other way counts as inactive or inconclusive;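 further: 0% = full activity with enzyme and -100% = basal without enzyme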). A digest of the protocol:
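Endpoint fluorogenic assay at pH 5.0: compounds (0.7 nM to 77 uM) titrated against 4 nM rice enzyme and 400 uM 4-MU-alpha-glucoside for 20 min at room temperature; NaOH/glycine stop, read ex 365/em 440 nm, Hill-fitted AC50.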

The target in assay [17] is Glucocorticoid receptor (Homo sapiens) (UniProt P04150). Kind of assay: GR-GFP Redistribution (AID 450;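 active means compounds whose dose series gives a full or clear partial fitted curve of increased nuclear translocation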; further: potency means the concentration at half of the fitted maximal effect). To be noted: U2OS GR-GFP nuclear translocation, laser cytometry, 2 h.
Assay [18] has the same target. Kind of assay: GR-EFC Redistribution (AID 451; calls by dose curve; further: potency means the concentration at half of the fitted maximal effect). The note with it: CHO-K1 GR-EFC translocation, beta-gal luminescence, 2 h. A digest of the protocol:
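CHO-K1 cells expressing nuclear EA and GR-ED fragments of b-gal; compounds titrated up to 46 uM final, 2 h at 37 C. GR nuclear translocation read as complemented b-gal luminescence after 1 h RT detection.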

The target in assay [19] is Cytochrome P450 2D6 (Homo sapiens) (UniProt P10635). Kind of assay: qHTS Assay for Inhibitors and Substrates of Cytochrome P450 2D6 (AID 891; active means well fitted curve in the direction sought with a large enough effect; an effect the other way counts as inactive or inconclusive; further: nearly all actives have a fitted effect of over 60% in size; further: potency means the concentration at half of the fitted maximal effect). The method in brief:
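Luminescent read-out of luciferin formed by 5 nM human CYP2D6 demethylating 30 uM Luciferin-ME EGE (Km level) over 60 min at room temperature after NADPH regeneration addition. Data normalized to full inhibition by 1.43 uM quinidine.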

A number with no mark means an inactive call. Results filed as inconclusive are left out. The source made the active and inactive calls. Unless noted, the call rests on the fitted dose curve; in most records, active means well fitted curve in either direction with a large enough effect (not every such curve was filed as active); inconclusive means small, poorly fitted or top-dose-only effect, or another doubt; inactive means flat fitted curve, though single readings scatter.

3',5'-cyclic-AMP phosphodiesterase 4B (Homo sapiens), sequence (Q07343 whole entry, looked up): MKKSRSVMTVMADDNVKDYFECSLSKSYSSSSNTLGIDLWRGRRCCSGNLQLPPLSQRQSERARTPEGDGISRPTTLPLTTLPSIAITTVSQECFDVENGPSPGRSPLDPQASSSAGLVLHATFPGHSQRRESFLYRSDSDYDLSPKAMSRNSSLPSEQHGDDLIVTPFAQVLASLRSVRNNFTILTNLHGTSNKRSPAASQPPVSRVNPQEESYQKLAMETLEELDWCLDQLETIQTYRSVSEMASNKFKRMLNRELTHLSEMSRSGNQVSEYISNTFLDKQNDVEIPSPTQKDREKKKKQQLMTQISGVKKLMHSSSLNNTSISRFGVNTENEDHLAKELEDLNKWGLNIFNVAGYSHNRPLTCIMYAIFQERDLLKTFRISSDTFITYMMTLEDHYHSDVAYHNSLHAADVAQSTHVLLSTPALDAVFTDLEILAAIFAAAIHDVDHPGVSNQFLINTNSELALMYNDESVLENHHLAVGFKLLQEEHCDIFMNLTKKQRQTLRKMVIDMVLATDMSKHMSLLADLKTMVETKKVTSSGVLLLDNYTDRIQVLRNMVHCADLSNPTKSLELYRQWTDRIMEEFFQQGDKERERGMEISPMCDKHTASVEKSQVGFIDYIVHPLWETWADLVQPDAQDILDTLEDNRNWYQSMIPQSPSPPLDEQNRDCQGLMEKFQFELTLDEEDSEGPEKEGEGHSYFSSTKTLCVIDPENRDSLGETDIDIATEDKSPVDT
Muscarinic acetylcholine receptor M1 (Rattus norvegicus), sequence (P08482 whole entry, looked up): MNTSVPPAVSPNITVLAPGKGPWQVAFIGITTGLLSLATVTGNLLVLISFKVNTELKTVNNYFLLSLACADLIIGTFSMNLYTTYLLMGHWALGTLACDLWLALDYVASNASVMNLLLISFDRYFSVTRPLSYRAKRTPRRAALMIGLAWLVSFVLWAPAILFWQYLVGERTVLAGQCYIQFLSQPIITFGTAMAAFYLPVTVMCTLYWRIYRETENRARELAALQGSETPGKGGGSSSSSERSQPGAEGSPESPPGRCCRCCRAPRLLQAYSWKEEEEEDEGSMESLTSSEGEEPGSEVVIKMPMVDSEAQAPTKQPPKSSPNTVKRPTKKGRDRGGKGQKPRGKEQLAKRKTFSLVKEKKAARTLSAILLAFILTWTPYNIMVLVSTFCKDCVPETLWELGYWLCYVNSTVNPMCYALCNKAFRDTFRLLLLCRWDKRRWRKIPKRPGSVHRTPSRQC
Alpha-galactosidase A (Homo sapiens), sequence (P06280 whole entry, looked up): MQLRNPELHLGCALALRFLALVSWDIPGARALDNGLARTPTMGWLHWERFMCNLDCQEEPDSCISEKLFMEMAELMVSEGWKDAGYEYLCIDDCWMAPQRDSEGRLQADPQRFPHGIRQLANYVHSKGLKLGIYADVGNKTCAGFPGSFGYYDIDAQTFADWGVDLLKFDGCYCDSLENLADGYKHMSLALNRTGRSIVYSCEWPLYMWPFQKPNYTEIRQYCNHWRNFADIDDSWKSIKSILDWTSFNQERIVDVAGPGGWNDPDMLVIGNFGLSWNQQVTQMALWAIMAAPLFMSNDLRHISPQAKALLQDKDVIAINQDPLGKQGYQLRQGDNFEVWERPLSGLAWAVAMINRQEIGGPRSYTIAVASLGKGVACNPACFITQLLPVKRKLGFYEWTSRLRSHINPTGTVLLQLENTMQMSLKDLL
Cytochrome P450 2C19 (Homo sapiens), sequence (P33261 whole entry, looked up): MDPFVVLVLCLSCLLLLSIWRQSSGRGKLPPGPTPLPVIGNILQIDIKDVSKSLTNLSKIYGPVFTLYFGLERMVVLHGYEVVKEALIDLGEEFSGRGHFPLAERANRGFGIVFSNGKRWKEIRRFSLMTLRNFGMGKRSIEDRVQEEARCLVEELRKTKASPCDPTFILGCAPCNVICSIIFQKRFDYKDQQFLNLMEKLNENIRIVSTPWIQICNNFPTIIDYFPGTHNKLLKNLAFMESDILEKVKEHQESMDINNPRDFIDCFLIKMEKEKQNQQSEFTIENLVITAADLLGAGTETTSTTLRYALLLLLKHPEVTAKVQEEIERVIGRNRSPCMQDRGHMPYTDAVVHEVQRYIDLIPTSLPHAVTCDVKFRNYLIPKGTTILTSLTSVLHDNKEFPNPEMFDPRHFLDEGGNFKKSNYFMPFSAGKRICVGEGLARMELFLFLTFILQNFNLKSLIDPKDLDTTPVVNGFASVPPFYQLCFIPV
Cytochrome P450 1A2 (Homo sapiens), sequence (P05177 whole entry, looked up): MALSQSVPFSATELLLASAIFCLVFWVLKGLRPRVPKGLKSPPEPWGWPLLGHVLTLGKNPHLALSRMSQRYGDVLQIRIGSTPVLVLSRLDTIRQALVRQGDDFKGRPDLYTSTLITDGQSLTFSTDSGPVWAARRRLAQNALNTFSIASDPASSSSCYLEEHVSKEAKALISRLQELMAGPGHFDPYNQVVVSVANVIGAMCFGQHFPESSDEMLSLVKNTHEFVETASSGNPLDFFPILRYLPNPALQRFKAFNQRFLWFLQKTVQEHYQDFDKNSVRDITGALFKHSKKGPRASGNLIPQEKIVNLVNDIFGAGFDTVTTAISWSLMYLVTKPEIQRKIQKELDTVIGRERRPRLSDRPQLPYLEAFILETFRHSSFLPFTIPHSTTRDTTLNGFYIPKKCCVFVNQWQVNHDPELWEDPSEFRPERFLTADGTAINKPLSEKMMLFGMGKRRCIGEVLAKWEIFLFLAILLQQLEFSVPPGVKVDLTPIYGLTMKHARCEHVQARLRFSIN
Guanine nucleotide-binding protein G(i) subunit alpha-1 (Homo sapiens), sequence (P63096 whole entry, looked up): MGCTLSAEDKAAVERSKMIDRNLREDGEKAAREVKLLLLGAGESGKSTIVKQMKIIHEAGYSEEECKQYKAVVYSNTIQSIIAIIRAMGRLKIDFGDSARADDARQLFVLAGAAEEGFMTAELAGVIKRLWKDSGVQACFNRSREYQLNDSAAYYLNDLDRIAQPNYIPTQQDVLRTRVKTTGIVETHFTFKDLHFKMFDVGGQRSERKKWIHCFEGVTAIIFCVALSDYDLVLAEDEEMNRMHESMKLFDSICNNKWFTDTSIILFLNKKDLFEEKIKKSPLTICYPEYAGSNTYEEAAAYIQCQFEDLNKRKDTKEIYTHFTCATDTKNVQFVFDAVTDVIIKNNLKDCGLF
Pyruvate kinase (Leishmania mexicana), sequence (Q27686 2-499 E452W): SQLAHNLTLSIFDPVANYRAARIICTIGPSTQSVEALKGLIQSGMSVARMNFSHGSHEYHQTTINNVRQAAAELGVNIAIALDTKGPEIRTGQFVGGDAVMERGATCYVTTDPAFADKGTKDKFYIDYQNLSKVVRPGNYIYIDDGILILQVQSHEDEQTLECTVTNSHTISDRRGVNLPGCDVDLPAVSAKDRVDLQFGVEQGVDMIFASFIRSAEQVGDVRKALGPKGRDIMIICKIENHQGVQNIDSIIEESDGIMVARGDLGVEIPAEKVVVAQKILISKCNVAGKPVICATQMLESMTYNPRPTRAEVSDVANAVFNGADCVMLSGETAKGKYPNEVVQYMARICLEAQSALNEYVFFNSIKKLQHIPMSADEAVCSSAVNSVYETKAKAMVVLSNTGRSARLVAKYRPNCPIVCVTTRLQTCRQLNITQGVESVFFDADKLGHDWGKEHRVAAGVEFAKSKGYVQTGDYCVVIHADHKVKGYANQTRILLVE
Cytochrome P450 3A4 (Homo sapiens), sequence (P08684 whole entry, looked up): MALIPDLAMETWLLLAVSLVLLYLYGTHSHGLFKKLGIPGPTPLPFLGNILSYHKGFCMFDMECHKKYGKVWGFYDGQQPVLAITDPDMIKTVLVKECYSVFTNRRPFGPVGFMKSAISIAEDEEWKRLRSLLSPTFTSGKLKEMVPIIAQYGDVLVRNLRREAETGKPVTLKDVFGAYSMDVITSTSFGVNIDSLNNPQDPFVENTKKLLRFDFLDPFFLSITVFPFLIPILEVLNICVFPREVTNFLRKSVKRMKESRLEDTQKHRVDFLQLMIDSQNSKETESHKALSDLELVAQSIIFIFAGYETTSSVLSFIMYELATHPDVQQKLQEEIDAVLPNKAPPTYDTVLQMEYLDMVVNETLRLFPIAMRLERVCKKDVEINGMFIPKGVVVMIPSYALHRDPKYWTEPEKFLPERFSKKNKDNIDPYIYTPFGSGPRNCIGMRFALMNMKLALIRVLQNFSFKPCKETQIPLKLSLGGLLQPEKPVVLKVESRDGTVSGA
Cytochrome P450 2D6 (Homo sapiens), sequence (P10635 whole entry, looked up): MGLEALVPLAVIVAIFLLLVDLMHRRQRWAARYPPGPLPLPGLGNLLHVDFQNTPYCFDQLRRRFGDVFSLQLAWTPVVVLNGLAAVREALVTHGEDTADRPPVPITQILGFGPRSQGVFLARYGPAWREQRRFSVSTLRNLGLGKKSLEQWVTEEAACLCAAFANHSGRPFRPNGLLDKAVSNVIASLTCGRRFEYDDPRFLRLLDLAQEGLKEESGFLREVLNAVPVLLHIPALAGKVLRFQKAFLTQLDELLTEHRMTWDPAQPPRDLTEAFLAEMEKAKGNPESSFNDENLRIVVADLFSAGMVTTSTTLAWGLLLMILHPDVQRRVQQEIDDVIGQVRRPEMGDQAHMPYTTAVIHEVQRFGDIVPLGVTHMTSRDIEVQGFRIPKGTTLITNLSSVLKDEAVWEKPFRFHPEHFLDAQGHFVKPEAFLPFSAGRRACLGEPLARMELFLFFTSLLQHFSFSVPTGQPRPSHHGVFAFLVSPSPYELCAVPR

On to `C[C@@H]1C[C@H]2[C@H]3C[C@@H](F)C4=CC(=O)C=C[C@]4(C)[C@@]3(Cl)[C@@H](O)C[C@@]2(C)[C@@H]1C(=O)COC(=O)C(C)(C)C`, for which the activity change, negative = inhibition in assay [1] is -11.4% [at 17.2 µM]; in [3], -26.1% [at 17.2 µM]. In addition, the Potency entry in [2], in assay [5], in assay [6] and in [7] was “inactive” throughout. Moreover, the activity, negative = inhibition in assay [4] is -9.29% [at 17.2 µM].
Consider `C[C@@H](C(=O)O)c1ccc(C[C@@H]2CCCC2=O)cc1`, for which the activity change, negative = inhibition in assay [1] is 14.5% [at 38 µM]; in assay [3], 11.1% [at 38 µM]. Moreover, the Potency result in assay [2], in assay [5], in assay [6], in assay [9], in assay [10] and in assay [12] was “inactive” in each case. For the same molecule, the Potency result in assay [16] is “inactive”. In addition, the activity, negative = inhibition in assay [4] was 8.58% [at 38 µM]. Also, the molecule was called inactive in [8], in assay [11], in [13], in assay [14] and in assay [15].
With `N=C(N)SCc1cccc2c(=O)cc(-c3ccccc3)oc12`, the activity change, negative = inhibition in assay [1] is 28%; in assay [3], -23%. Moreover, the Potency in [2] is 0.126 µM (active); in assay [17], > 46 µM; in assay [18], > 9.22 µM; in assay [19], 2.51 µM (active). Further, the Potency result in assay [5], in assay [6] and in [7] was “inactive” each time.
For `C[C@H](N)C(=O)OC(C)(C)Cc1ccc(Cl)cc1`, the activity change, negative = inhibition in assay [1] was 9.46% [at 38 µM]; in assay [3] it was 18.9% [at 38 µM]. In addition, the Potency in [2] is 0.631 µM (active); in [10], 3.98 µM (active). Besides, in assay [4], the activity, negative = inhibition was 24.9% [at 38 µM]. Also, the Potency entry in [5], in [6], in assay [12] and in [16] was “inactive” in each case. Moreover, the call in assay [8], in [11], in assay [13], in [14] and in assay [15] was inactive.
With `Cc1ccc(C(=O)O[C@@H](C(=O)O)[C@@H](OC(=O)c2ccc(C)cc2)C(=O)O)cc1` (tested in a mixture with another compound), the activity change, negative = inhibition in [1] is -1.5% [at 38 µM]; in assay [3], 0.143% [at 38 µM]. Moreover, the Potency result in assay [2], in assay [6], in assay [12] and in assay [16] was “inactive” in each case. In assay [4], the activity, negative = inhibition is 0.98% [at 38 µM]. In addition, the molecule was called inactive in assay [8], in [11], in assay [13] and in [15].
With `CCC[C@@H]1O[C@@H]2C[C@@H]3[C@@H]4CCC5=CC(=O)C=C[C@@]5(C)[C@H]4[C@H](O)C[C@@]3(C)[C@@]2(C(=O)CO)O1`, the activity change, negative = inhibition in assay [1] was 8.13% [at 38 µM]; in assay [3], 9.04% [at 38 µM]. For the same molecule, the Potency entry in [2], in assay [5], in assay [6], in assay [19] and in [10] was “inactive” throughout. Further, in assay [4], the activity, negative = inhibition is 6.66% [at 38 µM].
For `CO/N=C(\C(=O)N[C@@H]1C(=O)N2C(C(=O)[O-])=C(C[N+]3(C)CCCC3)CS[C@@H]12)c1csc(N)n1`, the results for the activity change, negative = inhibition in [1] and in assay [3] were 2.79% [at 17.2 µM] and -16.9% [at 17.2 µM], respectively. The Potency result in assay [2], in assay [5] and in assay [6] was “inactive” throughout. In addition, the activity, negative = inhibition in assay [4] is 11.5% [at 17.2 µM].

The record behind these values is PubChem BioAssay (NCATS).
